Our source for the B-score values is PubChem BioAssay AID488975 (Johns Hopkins Ion Channel Center, 2010).

Hit rate of the full screen: of about 310,000 compounds, about 2,600 (0.84%) were called active.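 The calls were made as follows: active = B-score over 3 SD under the library average, and starting fluorescence ratio not unusually high; inactive = the rest.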 This excerpt belongs to a sample that is enriched for actives.

Sequence of High affinity choline transporter 1 (Homo sapiens) (Q9GZV3 whole entry, looked up): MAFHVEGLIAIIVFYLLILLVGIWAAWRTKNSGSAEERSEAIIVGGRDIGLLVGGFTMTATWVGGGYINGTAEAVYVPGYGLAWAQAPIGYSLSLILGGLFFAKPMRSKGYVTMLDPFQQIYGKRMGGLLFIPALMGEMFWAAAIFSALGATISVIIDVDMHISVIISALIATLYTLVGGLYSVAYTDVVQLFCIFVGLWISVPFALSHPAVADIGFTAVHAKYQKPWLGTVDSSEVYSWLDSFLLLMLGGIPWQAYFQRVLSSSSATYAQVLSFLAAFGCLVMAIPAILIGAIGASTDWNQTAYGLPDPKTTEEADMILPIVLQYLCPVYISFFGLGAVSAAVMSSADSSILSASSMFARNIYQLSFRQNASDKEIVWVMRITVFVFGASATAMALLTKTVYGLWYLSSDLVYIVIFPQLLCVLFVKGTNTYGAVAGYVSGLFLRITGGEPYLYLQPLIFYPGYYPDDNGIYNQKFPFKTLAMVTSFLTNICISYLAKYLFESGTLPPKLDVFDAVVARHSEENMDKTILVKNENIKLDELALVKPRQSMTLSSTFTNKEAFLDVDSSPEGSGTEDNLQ

The assay addresses High affinity choline transporter 1 (Homo sapiens) (UniProt Q9GZV3). Description: inhibits the human high affinity choline transporter (AID 488975).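 As to B-score: choline stimulus applied at its EC90 after an EC20 pre-addition; B-score computed on integrated fluorescence ratio after choline addition.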 The settings on record: CHT-expressing cells, membrane potential dye, choline response, at 10 µM; stronger effect = lower value.
As for `CC(C)(C)S(=O)(=O)c1ccccc1-c1noc(-c2ccccc2)c1C(N)=O`, the B-score entry was “inactive”.
Turning to `CCc1ccc(Nc2n[n+](-c3ccccc3)c(-c3cccc(Cl)c3Cl)s2)cc1`, the B-score result is “inactive”.
`CC(=O)C1C(c2ccc(Cl)cc2)NC(=O)NC1(O)C(F)(F)F` (stereo not drawn): the B-score result is “inactive”.
Under `Nc1nc(NCC(=O)O)nc(N2CCCCCC2)c1[N+](=O)[O-]` stands “inactive”; under `COc1ccc(C(CNC(=O)c2cccc(S(=O)(=O)Nc3ccccc3Cl)c2)N2CCOCC2)cc1` (stereo not drawn), “inactive”; under `COc1ccc(S(=O)(=O)N2CCCCC2)cc1NC(=O)c1cc([N+](=O)[O-])ccc1N1CCOCC1`, “inactive”.
Take `Cc1cc(S(=O)(=O)Nc2ccc(C(=O)NCC(c3ccco3)N3CCCC3)cc2)ccc1F` (stereo not drawn): the B-score result was “inactive”.
Consider `Cc1sc2ncnc(N3CCC(C(=O)NNC(=O)c4ccc(F)cc4)CC3)c2c1C`, for which the B-score result is “inactive”.
Under `CCOc1ccccc1N1CN(Cc2ccccc2)CNC1=S` stands “inactive”; under `CCN(C(=O)COC(=O)C1CCN(S(=O)(=O)c2ccc(C)c(C)c2)CC1)C1CCS(=O)(=O)C1` (stereo not drawn), “inactive”; under `CC(C(=O)NC1CCS(=O)(=O)C1)N1C(=O)/C(=C/c2ccc(Cl)cc2)SC1=S` (stereo not drawn), -8.07 (active).
On to `CCOC(=O)c1cc(C(C)C)sc1NC(=O)COC(=O)c1nccnc1N`, for which the B-score result was “inactive”.
On to `COc1cccc(N2CC(NC(=O)c3ccc4ccccc4c3)CC2=O)c1` (stereo not drawn), for which the B-score entry was “inactive”.
Then `CCOC(=O)c1cnc2nc(SCc3ccccc3Cl)[nH]n2c1=O`, with “inactive”.
As for `COc1ccc(OC)c(NC(=O)c2cccc(S(=O)(=O)N3CCN(C(C)=O)CC3)c2)c1`, the B-score entry is “inactive”.
Under `COC(=O)c1ccccc1NC(=O)CSc1nc2c(c(=O)[nH]1)CCC2` stands “inactive”; under `O=C1c2cccc3cccc(c23)C(=O)N1CCCCCc1n[nH]c(=S)o1`, -5.24 (active).
Then `COc1ccc(C(=O)Nc2ccc(CN3CCOCC3)cc2)cc1`, with “inactive”; and `COc1ccc2c(c1)SC(C)CC2=O` (stereo not drawn), with “inactive”; and `CCOC(=O)c1nnn2c3ccccc3c(=O)n(C)c12`, with “inactive”.
For the molecule `Cc1ccccc1N1CC(C(=O)Nc2ccc(S(=O)(=O)N3CCCC3)cc2)CC1=O` (stereo not drawn), the B-score result was “inactive”.
Then `O=C(CC(Cc1ccccc1)C(=O)O)NCCc1ccc2c(c1)OCO2` (stereo not drawn), with “inactive”.
In the case of `CC1CN(C(=O)c2cc(COc3c(F)cccc3F)on2)CCN1C` (stereo not drawn), the B-score entry was “inactive”.
As to `CCC(C)NC(=O)c1ccc(N2CCC3(CC2)OCCO3)c([N+](=O)[O-])c1` (stereo not drawn), the B-score result was “inactive”.
`Cc1[nH]c2ccccc2c1C(=O)CN1CCCC(C)C1` (stereo not drawn): the B-score is -6.04 (active).
Under `CC(C)n1c(=S)[nH]c2cc(C(F)(F)F)ccc21` stands -8.94 (active).
On to `CCOc1cc(N2CCOCC2)c(OCC)cc1NC(=O)COc1cccc(Cl)c1`, for which the B-score entry was “inactive”.
Consider `Cc1cc(NS(=O)(=O)c2ccc(NC(=O)c3cccnc3)cc2)nc(C)n1`, for which the B-score result was “inactive”.
Then `Cc1cc(NS(=O)(=O)c2ccc(NC(=O)C(C)Oc3cccc(C)c3C)cc2)nc(C)n1` (stereo not drawn), with -9.11 (active); and `COc1ccc2c(c1)O/C(=C\c1ccccc1O)C2=O`, with “inactive”; and `CC1CCN(C(=O)c2cccc(S(=O)(=O)N3CCCc4ccccc43)c2)CC1`, with “inactive”.
Under `Cc1ccc2c(C)c(C(=O)N3CCC(N4CCC(C(=O)NC5CC5)CC4)CC3)oc2c1` stands -8.96 (active); under `Cc1ccc(C(=O)NCCN2CCOCC2)cc1C`, “inactive”.
As to `O=C(O)CC1=C(Nc2ccccc2)C(=O)N(c2ccccc2)C1c1ccc(Cl)cc1` (stereo not drawn), the B-score is -9.58 (active).
Under `CCOC(=O)C1(CCOc2ccccc2)CCN(Cc2cc(OC)cc(OC)c2)CC1` stands “inactive”; under `OCc1ccc(-c2ccccc2)c(-c2ccccc2)c1`, “inactive”; under `CN(C)Cc1c(C(=O)N/N=C/c2ccccc2OCc2ccc(F)cc2)nnn1-c1nonc1N`, “inactive”.
`COc1ccc(NC(=O)CN(C)C(=O)c2cc(-c3ccc(C)o3)nc3ccccc23)cc1`: the B-score result is “inactive”.
As to `O=C(/C=C/c1ccc([N+](=O)[O-])o1)NNC(=O)c1ccc(F)cc1`, the B-score result was “inactive”.
Then `Cc1ccc(NNC(=O)c2c(F)cccc2Cl)cc1Cl`, with “inactive”.
Then `COCC(=O)Nc1c(C(=O)N2CCCC2)oc2ccccc12`, with “inactive”; and `CC(C)C(=O)Nc1cccc(NC(=S)NC(=O)C(c2ccccc2)c2ccccc2)c1`, with “inactive”; and `O=S(=O)(Nc1ccc(Cl)cn1)c1cnc(Cl)c(Br)c1`, with -8.67 (active).
Take `O=C(CNC(=O)c1ccccc1Br)NCCSc1ccc(Br)cc1`: the B-score entry is “inactive”.
Then `O=C(Cn1ncc2c3ccccc3n(Cc3ccccc3)c2c1=O)NCCCN1CCOCC1`, with -8.06 (active); and `O=C(Nc1cc(-c2ccccc2)nn1-c1ccccc1F)c1ccc([N+](=O)[O-])cc1`, with “inactive”.
`CC(NC(=O)c1ccc(N2CCNCC2)c([N+](=O)[O-])c1)C12CC3CC(CC(C3)C1)C2` (stereo not drawn): the B-score was -5.65 (active).
Regarding `C/C(=N\NC(N)=S)c1ccncc1`, the B-score entry was “inactive”.
With `Cc1ccc(NC(=O)C2CC(=O)N(c3ccc4c(c3)OCCO4)C2)cc1S(=O)(=O)N1CCCCCC1` (stereo not drawn), the B-score result is “inactive”.
With `CN1CCCN(S(=O)(=O)c2ccc3c(c2)OCCO3)CC1`, the B-score result was “inactive”.
Under `C=CCNc1cnn(-c2ccc(C)cc2)c(=O)c1Cl` stands “inactive”.
Under `Cc1ccccc1-n1c(C)cc(/C=N/NC(=O)c2ccc(CN3CCOCC3)cc2)c1C` stands -9.28 (active); under `COc1cnn(-c2ccc([N+](=O)[O-])cc2)c(=O)c1Cl`, “inactive”; under `Cc1ccc(S(=O)(=O)CC(=O)Nc2c(C)n(C)n(-c3ccccc3)c2=O)cc1`, “inactive”.
Then `O=C(CSC1=NS(=O)(=O)c2cc(F)ccc2N1)Nc1ccccc1F`, with “inactive”.
For `CCCCC(=O)NNC(=S)NC(=O)C(c1ccccc1)c1ccccc1`, the B-score is -10.8 (active).
Under `O=C(NCC(c1ccco1)N1CCc2ccccc21)c1cccc(F)c1` (stereo not drawn) stands “inactive”; under `CC1CC(C)(C)CC2(C1)NC(=O)N(CC(=O)Nc1nccs1)C2=O` (stereo not drawn), “inactive”.
Regarding `CCN(CC(=O)NCc1ccc(Cl)cc1)C(=O)CSc1ccccc1`, the B-score was -5.83 (active).
Then `Cc1cccc(C)c1-n1c(C)cc(/C=C2\C(=O)NN(c3ccccc3)C2=O)c1C`, with “inactive”.
Under `CCC(=O)Nc1nnc(S(=O)(=O)N2CCCc3ccccc32)s1` stands “inactive”.
In the case of `CC(C)CN(C(=O)c1ccc2c(c1)OCO2)C1CCS(=O)(=O)C1` (stereo not drawn), the B-score entry is “inactive”.
With `O=C(O)C1C2C=CC(C2)C1C(=O)NCc1ccccc1` (stereo not drawn), the B-score result is “inactive”.
With `CCCNC(=O)c1ccc(N2CCC3(CC2)CC(c2cccc(Br)c2)=NO3)c(NC(=O)c2ccco2)c1`, the B-score entry was “inactive”.
Under `O=S(=O)(Cc1cc(Sc2ccccc2)nc(-c2ccccc2)n1)c1ccccc1` stands “inactive”; under `Cc1cccc(-c2nc3ccc(C(=O)NCCN4CCN(C)CC4)cc3nc2-c2cccc(C)c2)c1`, -5.67 (active).
For `C/C(=N\OCC(=O)O)c1ccc(Cl)cc1`, the B-score result is “inactive”.
Under `O=C(Nc1ncccc1O)c1ccc(S(=O)(=O)N2CCCC2)cc1` stands “inactive”; under `CN(CCC#N)c1ncnc2scc(-c3ccccc3)c12`, -6.05 (active).
Turning to `COc1ccc(N2CCN(C(=O)COC(=O)c3cccc(S(=O)(=O)Nc4ccccc4OC)c3)CC2)cc1`, the B-score entry was “inactive”.
Under `CCOc1ccc(S(=O)(=O)Nc2ccc(C(=O)NCCCN3CCCC3=O)cc2)cc1` stands “inactive”; under `CNC(=O)NC(=O)C(C)N1CCN(C/C=C/c2ccccc2)CC1` (stereo not drawn), -6.91 (active); under `O=C(c1ccc(F)c(S(=O)(=O)N2CCOCC2)c1)N(CCc1ccccc1)Cc1ccccc1`, “inactive”.
As for `Cc1ccccc1OCC(=O)NNC(=O)c1ccc(-n2cncn2)c([N+](=O)[O-])c1`, the B-score entry is “inactive”.
As to `CC(C)CC(=O)Nc1nnc(S(=O)(=O)N(C)c2ccc(Cl)cc2)s1`, the B-score result was “inactive”.
As to `CN(c1cccc(NC(=O)c2ccc(CN3CCc4ccccc4C3)cc2)c1)S(C)(=O)=O`, the B-score result is “inactive”.
For `O=C1c2ccccc2C(=O)c2c1cccc2N1CCN(C/C=C/c2ccccc2)CC1`, the B-score entry was “inactive”.
In the case of `Cc1c(Cl)cccc1NC(=O)Nc1ccc(C(=O)N2CCCC2)cc1`, the B-score result is “inactive”.
In the case of `CN(C)CCn1c2c(c(SCC(=O)NCc3ccccc3)nc1=O)CCC2`, the B-score result is “inactive”.
Under `Cc1c(NC(=S)Nc2ccccc2)c(=O)n(-c2ccccc2)n1C` stands “inactive”.
As for `S=C(Nc1cccc(Cl)c1)Nc1ccc2cn[nH]c2c1`, the B-score result is “inactive”.
Then `CC1CC(C)CN(S(=O)(=O)c2ccc(C(=O)NN3CCOCC3)cc2)C1` (stereo not drawn), with “inactive”.
With `Cc1ccc(NC(=O)COc2coc(CN3CCc4ccccc4C3)cc2=O)cc1Cl`, the B-score result is “inactive”.
On to `CCn1c(=O)cc(O)c2ccccc21`, for which the B-score entry is “inactive”.
Under `Cc1ccc(S(=O)(=O)CCC(=O)Nc2nnc(CC(C)C)s2)cc1` stands “inactive”.
`CCC1CCCCN1CCCNC(=O)Cn1nc(-c2ccccc2)ccc1=O` (stereo not drawn): the B-score entry is “inactive”.
In the case of `Cn1cccc1C(=O)NNC(=O)COc1ccc(Br)cc1`, the B-score entry is “inactive”.
In the case of `CCCCN(C(=O)CSCC(=O)Nc1ccc(OC)cc1)c1c(N)n(CCC)c(=O)[nH]c1=O`, the B-score entry is “inactive”.
As for `CC(=O)Nc1ccc(C(=O)Nc2cccc(S(=O)(=O)NC3=NCCC3)c2)cc1`, the B-score entry is “inactive”.
Turning to `O=C(NNC(=O)c1cc(-c2ccccc2Cl)nc2ccccc12)c1csc(N2CCOCC2)n1`, the B-score entry was “inactive”.
As to `O=C(Nn1c(SCc2ccc([N+](=O)[O-])cc2)nc2ccccc2c1=O)c1ccc(F)cc1`, the B-score entry is “inactive”.
Under `O=C(NCc1cccs1)C1CCN(S(=O)(=O)c2ccc(Cl)cc2)CC1` stands “inactive”.
Under `COc1ccc(N(CC(=O)N2CCCCCC2)S(=O)(=O)c2ccccc2)cc1` stands “inactive”.
Then `COCCn1cnc2c1c(=O)n(Cc1ccc(Br)cc1)c(=O)n2Cc1ccccc1`, with “inactive”; and `O=C(CCc1ccccc1)NNC(=O)c1ccc(Br)cc1`, with “inactive”; and `O=C(C1CCN(S(=O)(=O)c2ccc(Br)s2)CC1)N1CCN(c2ccccc2)CC1`, with -8.2 (active).
In the case of `O=C1Nc2ccccc2C12Nc1ccccc1S2` (stereo not drawn), the B-score result is “inactive”.
Then `CCOc1ccc(CCNC(=O)COC(=O)C2CCN(c3ccc(C(F)(F)F)cn3)CC2)cc1OCC`, with “inactive”; and `CC(=O)OCCOCn1cnn2c(=O)c(Br)c(C)nc12`, with -5.09 (active); and `O=C(O)c1ccccc1C(=O)Nc1ccccc1[N+](=O)[O-]`, with “inactive”.
Regarding `C/C(=N\N=C(N)N)c1ccc(Cl)cc1`, the B-score is -9.9 (active).
Then `Cc1[nH]c2ccccc2c1C(=O)CN1CC(C)CC(C)C1` (stereo not drawn), with “inactive”; and `Cc1sc2c(c1C)c(=O)n(-c1ccccc1)c(=O)n2CC(=O)NCC1CCCO1` (stereo not drawn), with “inactive”.
